For orientation: AC50 means the midpoint of the concentration-response curve, whichever way the signal moves.

The source holds several records for some structures; these can differ, active in one and inactive in another. Active and inactive are the calls of the source. Rule for the calls: active = hit-call score of the fitted dose curve at least 0.9, where 1 is the maximum; inactive = score below 0.9.

39 molecules from PubChem BioAssay (EPA / NIEHS) can be followed below.

This test is described as follows: CCTE_Shafer_MEA_dev_per_burst_interspike_interval: CCTE's Neural Network Formation Assay for Burst Interspike Interval, Shafer Lab (AID 2284044).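 For AC50: potency for a decrease of within-burst interspike interval below DMSO level.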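 Note: mean spike spacing inside bursts as AUC over recordings on days 5 7 9 12.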 As for the experimental part:
CCTE_Shafer_MEA_dev assay is conducted using Axion Biosystems 48 well microelectrode array (MEA) plates and Maestro recording system. Each well of the MEA plate contains a grid of 16 microelectrodes embedded in the culture surface. Electrically active cells, such as neurons, can be cultured over the electrodes, and electrical activity in these cells can be recorded extracellularly. The spontaneous firing of neurons is captured from each electrode on a microsecond timescale providing both temporally and spatially precise data. […] The CCTE_Shafer_MEA_dev assay uses primary cultures of rat cortical neurons. Recordings are made on days post-plating 5, 7, 9 and 12. As these cultures mature over time, neural networks develop functional activity and form cohesive networks in which electrical activity can be highly coordinated. CCTE_Shafer_MEA_dev_per_burst_interspike_interval is 1 of 19 assay components of the CCTE_Shafer_MEA_dev assay. It measures the average time interval between spikes (action potential firings) within a single-electrode burst (temporally-clustered group of spikes) during a recording in a microelectrode array (MEA) using Axion Biosystems Maestro 768 channel amplifier with the AxIS adaptive spike detector. The mean inter-spike interval within bursts is averaged across the actively bursting electrodes to report a well-mean value. To collapse across multiple recordings made on days post-plating 5, 7, 9 and 12, the trapezoidal area-under-the-curve of the component is calculated.Data from the assay component CCTE_Shafer_MEA_dev_per_burst_interspike_interval was analyzed into 1 assay endpoint. This assay endpoint, CCTE_Shafer_MEA_dev_per_burst_interspike_interval, was analyzed in the negative analysis fitting direction relative to DMSO as the negative control and baseline of activity. Using a type of functional reporter, gain or loss-of-signal activity can be used to understand electrical activity.
On the day prior to culture, each well was coated thoroughly with 150 uL of 0.05% polyethyleneimine (PEI, Sigma Cat P3143) in 50 mM HEPES (Sigma Cat H7523) at a pH of 8. The plate was incubated at 37C for one hour. PEI was rinsed out with 500 uL of sterile water three times. Plates were stored at 4C until the day of culture. This culture was plated at a seeding density of 1.5 x 10^5 cells/well on a 48-well MEA plate, prepared as described above. Cells were administered via a 25 uL media/laminin ([…]; Sigma Cat L2020-1MG) drop directly onto the microelectrode array, as adding the cells with the laminin results in better attachment than pre-coating with laminin. After 2 hours, an additional 475 uL of cortical media was added and the cells returned to the incubator. Exposure starts at day 0 of plating and is continued over twelve days of network development until the experiment is terminated. Cells are fed with fresh medium on DIV 5 and 9, following the recordings on those days. The entire volume of media in the well is exchanged and any vehicle or compound treatment is renewed. Complete details are found in OP-NHEERL/ISTD/SBB/TJS/2015-03-r0 (available on request, email shafer.tim@epa.gov). Measurement of the electrical activity is non-invasive, and recordings can be made from the same plate over multiple different days of the culture. In cortical neurons, this allows for the measurement of extracellular action potentials over the period during which networks form in the MEA plate.
For `C#CCN(C)[C@H](C)Cc1ccccc1`, the result was inactive.

In the case of `Cc1ccc(OP(=O)(Oc2ccc(C)cc2)Oc2ccc(C)cc2)cc1` (tested in a mixture with another compound), the molecule was classed as inactive.

Take `CN[C@]1(c2ccccc2Cl)CCCCC1=O`: the outcome was inactive.

With `CCOP(=O)(OCC)OC(Cl)C(Cl)(Cl)Cl` (stereo not given), the AC50 is 3480 nM (active).

As for `CC(=O)[O-].[Tl+]`, the result was inactive.

`Brc1ccc(Oc2ccc(Br)cc2Br)c(Br)c1`: the molecule was called inactive.

Regarding `COC(=O)[C@H]1[C@@H](OC(=O)c2ccccc2)C[C@@H]2CC[C@H]1N2C`, the result was inactive.

Regarding `CC1CCCC1.[C-]#[O+].[C-]#[O+].[C-]#[O+].[Mn]`, the result was inactive.

Turning to `c1ccc2cc3c(cc2c1)-c1cccc2cccc-3c12`, the outcome was inactive.

On to `CP(=O)(O)CC[C@H](N)C(=O)O`, for which the molecule was classed as inactive.

Turning to `CCC[CH2][Sn]([CH2]CCC)([CH2]CCC)[O][Sn]([CH2]CCC)([CH2]CCC)[CH2]CCC`, the AC50 was 76.8 nM (active).

Take `CC1(C)[C@H](C=C(Cl)Cl)[C@H]1C(=O)OCc1c(F)c(F)cc(F)c1F`: the AC50 is 13700 nM (active).

With `O=[As]O`, the AC50 is 2430 nM (active).

In the case of `C/C(=C/C=C/[C@@H](C)C(=O)O)[C@H]1CN[C@H](C(=O)O)[C@H]1CC(=O)O`, the call was inactive and the AC50 is 1330 nM (active).

For the molecule `C=CCN1CC[C@]23c4c5ccc(O)c4O[C@H]2C(=O)CC[C@@]3(O)[C@H]1C5`, the molecule was called inactive.

`CC1(C)C(C=C(Cl)c2ccc(Cl)cc2)C1C(=O)OC(C#N)c1ccc(F)c(Oc2ccccc2)c1` (stereo not given): the AC50 is 7600 nM (active).

Regarding `O=C(O)CNCP(=O)(O)O`, the result was inactive.

For the molecule `CC(=O)[O-].CC(=O)[O-].O.O.O.[Pb+2]`, the call was inactive.

Consider `C[C@H](N)Cc1ccccc1`, for which the outcome was inactive.

Turning to `O.O.O.O.O.[Cd+2].[Cd+2].[Cl-].[Cl-].[Cl-].[Cl-]`, the AC50 was 812 nM (active).

In the case of `[CH3][Hg][Cl]`, the AC50 is 322 nM (active).

Turning to `C[n+]1ccc(-c2ccccc2)cc1`, the result was inactive.

Take `CC(C)CCCCCCCOP(=O)(Oc1ccccc1)Oc1ccccc1`: the outcome was inactive.

In the case of `CCOP(=O)(OCC)SCSC(C)(C)C`, the molecule was classed as inactive.

As for `Brc1ccc(Oc2cc(Br)c(Br)cc2Br)c(Br)c1`, the result was inactive.

Take `c1ccc2c(c1)cc1ccc3cccc4ccc2c1c34`: the call was inactive.

Consider `CCCCC(CC)COC(=O)c1cc(Br)c(Br)c(Br)c1Br` (stereo not given), for which the outcome was inactive.

As for `CNC(=N[N+](=O)[O-])NCC1CCOC1` (stereo not given), the call was inactive.

For the molecule `CC1(C)C(C=C(Cl)Cl)C1C(=O)O[C@H](C#N)c1cccc(Oc2ccccc2)c1` (stereo not given in full), the AC50 was 2890 nM (active).

Take `CC1(C)[C@@H](C=C(Cl)Cl)[C@@H]1C(=O)O[C@@H](C#N)c1ccc(F)c(Oc2ccccc2)c1`: the molecule was classed as inactive.

As to `CCC1(c2ccccc2)C(=O)NC(=O)NC1=O`, the molecule was classed as inactive.

As for `NCCc1cc(O)c(O)cc1O`, the call was inactive.

For the molecule `C[n+]1ccc(-c2cc[n+](C)cc2)cc1`, the AC50 was 2330 nM (active).

With `CCOP(=S)(OCC)SCS(=O)C(C)(C)C` (stereo not given), the molecule was classed as inactive.

For the molecule `CC1(C)[C@H](C(=O)O[C@H](C#N)c2cccc(Oc3ccccc3)c2)[C@@H]1C=C(Br)Br`, the AC50 was 15000 nM (active).

Consider `CCOP(=O)(OCC)SCSCC`, for which the molecule was called inactive.

With `CCOP(=O)(Oc1cnc(C(C)(C)C)nc1)OC(C)C` (stereo not given), the call was inactive.

Regarding `CP(=O)(O)CCC(N)C(=O)O` (stereo not given), the result was inactive.

With `[CH3][Sn]([CH3])[CH3]`, the AC50 is 2330 nM (active).
